Test results taken from PubChem BioAssay AID540259 (Broad Institute, 2011).
Potency and affinity values are given separately. A number with no mark means an inactive call.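 Rule for the calls: active = cell killing, meaning signal decrease, with fitted half-maximal dose at or below ten times the top valid tested dose; inconclusive = poor fit, or flat curve with 30 to 70% signal loss; inactive = the rest.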

Assay: ATP-based viability loss in HeLa cells – cell-based, CellTiter-Glo luminescence, cherry-pick samples, cytotoxicity control for MITF activator project, dose response (AID 540259);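 note: 0% = DMSO neutral control and -100% = mitoxantrone positive control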
Settings: 24 h; series mostly up to 35 µM; activity change, negative = cytotoxicity: at the top concentration

SMILES | activity change, negative = cytotoxicity
Cc1ccc(Nc2nnc(-c3ccccc3N)o2)cc1C | -1.3%
NNC(=O)c1ccc2nc(-c3ccc(Br)cc3)cn2c1 | 11.7%
Clc1ccc(-c2cc(CSc3ccccc3)on2)cc1 | -6.17%
O=C(NCC1CC1)Nc1ccc(Cl)cc1 | 8.75%
CCN=c1scc(-c2ccc(F)cc2)n1/N=C/c1ccccn1 | 11.2%
COc1ccc(-c2noc(-c3cccc(OC)c3OC)n2)cc1OC | -1.26%
O=C(Cc1ccccc1F)Nc1ccc(SC(F)F)cc1 | -0.022%
Cc1ccc(-c2cn(-c3ccccc3)c(=S)[nH]2)cc1C | 20% [at 11 µM]
CCc1cccc(NC(=O)c2sc3nc4n(c(=O)c3c2C)CCC4)c1 | -1.51%
Cc1cc(Cl)ccc1OCc1cn2cccnc2n1 | 14.3%
CCc1ccc(C(=O)N/N=C(\C)c2cccnc2)s1 | 8.45%
CCc1c(C(=O)Nc2ccc(C)c(C)c2)[nH]c(C)c1C(C)=O | 0.691%
CCn1c(C(=O)NC2CCC(C)CC2)cc2sccc21 (configuration not stated) | -2.55%
COc1ccc(/C=N/Nc2nccnc2Cl)c(OC)c1 | 8.52%
CC(C)(C)c1csc(NC2=NS(=O)(=O)c3ccccc32)n1 | 4.58%
COc1ccc(NC(=O)Nc2ccc(Br)cn2)cc1 | 6.21%
CCc1ccc2[nH]c3nc(C)cc(C)c3c(=O)c2c1 | -2.28%
COc1cc(/C=C/c2nc3ccccc3c(=O)[nH]2)ccc1OC(F)F | 0.185%
Cc1ccccc1Nc1nc(N)nc(COC(=O)c2ccccc2)n1 | 11.2%
COc1ccccc1Nc1nc(C)cs1 | 25.3%
COC(=O)c1ccc(Nc2ncnc3sccc23)cc1 | 11.5%
COc1cccc(/C=N/Nc2c(Cl)cncc2Cl)c1O | -9.53%
